Measurements published in PubChem BioAssay (NCI).
This is part of a sample that, as a whole, favours compounds with a hit. Of some 79,000 tested, about 15% had one in any assay. Unmarked numbers belong to inactive results. Activity calls are given as the source filed them. Rule as the data show it: active = growth inhibition above about 70%; inactive = the rest.

How the values were obtained:
[1] = NCI Yeast Anticancer Drug Screen. Data for the mec2-1 strain (AID 157); settings: S. cerevisiae mec2-1 strain, stronger effect = higher value
Method in brief: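 Test agents were screened against the mec2-1 yeast strain, with defined DNA repair or cell cycle alteration. Growth was scored as inhibition against vehicle-only controls.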

[2] = NCI Yeast Anticancer Drug Screen. Data for the rad14 strain (AID 159);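 also: 0% = growth of vehicle-treated control cultures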; settings: S. cerevisiae rad14 strain growth inhibition, stronger effect = higher value
Method in brief: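 Readout: yeast growth inhibition, referenced to vehicle-only cultures. Strain bears a defined alteration in DNA damage repair.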

[3] = NCI Yeast Anticancer Drug Screen. Data for the sgs1 mgt1 strain (AID 161);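 also: 0% = growth of cultures given vehicle only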; settings: S. cerevisiae sgs1 mgt1 strain, stronger effect = higher value
Method in brief: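 Mutant yeast exposed to compound; growth scored against vehicle-only wells.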

[4] = NCI Yeast Anticancer Drug Screen. Data for the CLN2oe strain (AID 163);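 also: 0% = growth of vehicle-only control cultures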; settings: S. cerevisiae CLN2oe strain, stronger effect = higher value
Method in brief: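 Here, growth inhibition in a cell-cycle-altered yeast strain after compound exposure was quantified against vehicle control growth.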

[5] = NCI Yeast Anticancer Drug Screen. Data for the cln2 rad14 strain (AID 165);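 also: 0% = growth equal to vehicle treated cultures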; settings: S. cerevisiae cln2 rad14 strain, stronger effect = higher value
Method in brief: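 Growth of compound-exposed yeast (cln2 rad14 genotype) measured and expressed as inhibition relative to vehicle.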

[6] = NCI Yeast Anticancer Drug Screen. Data for the bub3 strain (AID 167); settings: S. cerevisiae bub3 mutant strain, stronger effect = higher value
Method in brief: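 Part of a panel of yeast mutants defective in DNA damage repair or cell cycle regulation. Each strain is grown with compound, and inhibition is calculated relative to solvent-treated cultures.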

[7] = NCI Yeast Anticancer Drug Screen. Data for the wt2 strain (AID 169);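 also: 0% = growth of vehicle-treated yeast cultures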; settings: S. cerevisiae wt2 strain growth inhibition, stronger effect = higher value
Method in brief: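 Genetically defined yeast strains from a DNA-repair/cell-cycle panel were used. Compound-exposed yeast growth was measured, and the inhibition was calculated relative to vehicle treatment.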

[8] = NCI Yeast Anticancer Drug Screen. Data for the mlh1 strain (AID 171);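 also: 0% = growth of vehicle-treated control cultures of the same strain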; settings: S. cerevisiae mlh1 strain growth inhibition, stronger effect = higher value
Method in brief: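 Here the genetically defined yeast mutant is grown with each compound, and the extent to which its growth falls below that of vehicle-exposed cells is reported.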

[9] = NCI Yeast Anticancer Drug Screen. Data for the sgs1 strain (AID 173);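 also: 0% = growth of vehicle-only control cultures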; settings: S. cerevisiae sgs1 mutant, stronger effect = higher value
Method in brief: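 Relative growth inhibition, referenced to vehicle, was determined in a yeast strain with a defined alteration affecting DNA damage repair or cell cycle control after compound exposure.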

[10] = NCI Yeast Anticancer Drug Screen. Data for the mlh1 rad18 strain (AID 175); settings: S. cerevisiae mlh1 rad18 strain growth inhibition, stronger effect = higher value
Method in brief: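 In this whole-cell yeast screen, a strain with altered DNA damage repair is challenged with compound, and its growth is measured against matched vehicle-treated controls.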

[11] = NCI Yeast Anticancer Drug Screen. Data for the rad18 strain (AID 177); settings: S. cerevisiae rad18 mutant growth inhibition, stronger effect = higher value
Method in brief: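 Screen uses a yeast strain with a defined lesion in DNA damage repair; compound effect is read as loss of growth compared to untreated vehicle cultures.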

[12] = NCI Yeast Anticancer Drug Screen. Data for the rad52 strain (AID 147);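 also: 0% = growth of vehicle-treated control cultures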; settings: S. cerevisiae rad52 mutant growth inhibition, stronger effect = higher value
Method in brief: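 Measured: yeast growth inhibition. System: strain with a defined DNA damage repair alteration. Reference: vehicle-treated control cultures.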

[13] = NCI Yeast Anticancer Drug Screen. Data for the wt1 strain (AID 149);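 also: 0% = growth of vehicle-treated wt1 cultures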; settings: S. cerevisiae wt1 strain (SPY 50644) growth inhibition, stronger effect = higher value
Method in brief: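 The wt1 strain was treated with compounds, and growth was compared with vehicle-treated cultures to give inhibition.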

[14] = NCI Yeast Anticancer Drug Screen. Data for the rad50EPP+ strain (AID 151);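 also: 0% = growth of vehicle-treated control cultures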; settings: S. cerevisiae rad50 mutant strain, stronger effect = higher value
Method in brief: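 One strain with a rad50 alteration (rad50EPP+) was compound-treated, its growth then compared to that of vehicle controls.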

[15] = NCI Yeast Anticancer Drug Screen. Data for the mgt1 strain (AID 153); settings: S. cerevisiae mgt1 mutant growth inhibition, stronger effect = higher value
Method in brief: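 After exposure of the mgt1 yeast mutant to compound, growth was measured and reported as inhibition compared with vehicle controls.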

[16] = NCI Yeast Anticancer Drug Screen. Data for the rad50 strain (AID 155);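 also: 0% = growth of vehicle-only cultures of the same strain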; settings: S. cerevisiae rad50 strain growth inhibition, stronger effect = higher value
Method in brief: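 Cells are treated with compound, grown, and their growth is then scored against vehicle-only cultures of the same repair-deficient yeast strain.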

[17] = at 5.0 µM (retest, dose inferred, filed as 0.5)
[18] = at 50.0 µM (retest, dose inferred, filed as 5.0)

S=C1N(c2ccc(Cl)cc2)C2=C(N=Nc3ccccc3)C(=Nc3ccccc3S2)N1c1ccccn1
growth inhibition [1, 17]: 3% | growth inhibition ([1]; at 11.0 µM): 62% | growth inhibition ([1]; at 33.0 µM): 99% (active) | growth inhibition [1, 18]: 100% (active) | growth inhibition ([1]; at 50.0 µM): 98.5% (active) | growth inhibition ([1]; at 100.0 µM): 99% (active) | growth inhibition ([2]; at 1.2 µM): 14% | growth inhibition ([2]; at 3.7 µM): 19% | growth inhibition ([2]; at 11.0 µM): 40% | growth inhibition ([2]; at 33.0 µM): 90% (active) | growth inhibition ([2]; at 100.0 µM): 99% (active) | growth inhibition [3, 17]: 54% | growth inhibition [3, 18]: 99% (active) | growth inhibition ([3]; at 50.0 µM): 99% (active) | growth inhibition ([4]; at 1.2 µM): -3% | growth inhibition ([4]; at 3.7 µM): -7% | growth inhibition ([4]; at 11.0 µM): 3% | growth inhibition ([4]; at 33.0 µM): 24% | growth inhibition ([4]; at 100.0 µM): 69% | growth inhibition [5, 17]: 13% | growth inhibition [5, 18]: 99% (active) | growth inhibition ([5]; at 50.0 µM): 98.5% (active) | growth inhibition ([6]; at 1.2 µM): 22% | growth inhibition ([6]; at 3.7 µM): 22% | growth inhibition [6, 17]: 53% | growth inhibition ([6]; at 11.0 µM): 41% | growth inhibition ([6]; at 33.0 µM): 84% (active) | growth inhibition [6, 18]: 99% (active) | growth inhibition ([6]; at 50.0 µM): 98.3% (active) | growth inhibition ([6]; at 100.0 µM): 98% (active) | growth inhibition ([7]; at 1.2 µM): -1% | growth inhibition ([7]; at 3.7 µM): -1% | growth inhibition ([7]; at 11.0 µM): 4% | growth inhibition ([7]; at 33.0 µM): 23% | growth inhibition ([7]; at 100.0 µM): 50% | growth inhibition ([8]; at 1.2 µM): 9% | growth inhibition ([8]; at 3.7 µM): 12% | growth inhibition ([8]; at 11.0 µM): 29% | growth inhibition ([8]; at 33.0 µM): 94% (active) | growth inhibition ([8]; at 100.0 µM): 99% (active) | growth inhibition ([9]; at 1.2 µM): 9% | growth inhibition ([9]; at 3.7 µM): 19% | growth inhibition ([9]; at 11.0 µM): 52% | growth inhibition ([9]; at 33.0 µM): 98% (active) | growth inhibition ([9]; at 100.0 µM): 99% (active) | growth inhibition [10, 17]: 32% | growth inhibition [10, 18]: 99% (active) | growth inhibition ([10]; at 50.0 µM): 99% (active) | growth inhibition ([11]; at 1.2 µM): 9% | growth inhibition ([11]; at 3.7 µM): 16% | growth inhibition ([11]; at 11.0 µM): 44% | growth inhibition ([11]; at 33.0 µM): 94% (active) | growth inhibition ([11]; at 100.0 µM): 99% (active)

CC(C)CCC[C@@H](C)[C@H]1CC[C@H]2[C@@H]3CC[C@H]4C[C@H](N)CC[C@]4(C)[C@H]3CC[C@]12C
growth inhibition ([12]; at 1.2 µM): -2% | growth inhibition ([12]; at 3.7 µM): 2% | growth inhibition ([12]; at 11.0 µM): -3% | growth inhibition ([12]; at 33.0 µM): -7% | growth inhibition ([12]; at 100.0 µM): -6% | growth inhibition ([13]; at 1.2 µM): -1% | growth inhibition ([13]; at 3.7 µM): 0% | growth inhibition ([13]; at 11.0 µM): -3% | growth inhibition ([13]; at 33.0 µM): -2% | growth inhibition ([13]; at 100.0 µM): 1% | growth inhibition ([14]; at 1.2 µM): 0% | growth inhibition ([14]; at 3.7 µM): 2% | growth inhibition ([14]; at 11.0 µM): 7% | growth inhibition ([14]; at 33.0 µM): 7% | growth inhibition ([14]; at 100.0 µM): 7% | growth inhibition ([15]; at 1.2 µM): -3% | growth inhibition ([15]; at 3.7 µM): -2% | growth inhibition ([15]; at 11.0 µM): -2% | growth inhibition ([15]; at 33.0 µM): -2% | growth inhibition ([15]; at 100.0 µM): 2% | growth inhibition ([16]; at 1.2 µM): 1% | growth inhibition ([16]; at 3.7 µM): 4% | growth inhibition [16, 17]: -19% | growth inhibition ([16]; at 11.0 µM): 4% | growth inhibition ([16]; at 33.0 µM): -2% | growth inhibition [16, 18]: 49% | growth inhibition ([16]; at 50.0 µM): 27.1% | growth inhibition ([16]; at 100.0 µM): -2% | growth inhibition ([1]; at 1.2 µM): 0% | growth inhibition ([1]; at 3.7 µM): -1% | growth inhibition [1, 17]: -9% | growth inhibition ([1]; at 11.0 µM): -2% | growth inhibition ([1]; at 33.0 µM): -2% | growth inhibition [1, 18]: -12% | growth inhibition ([1]; at 50.0 µM): 46.2% | growth inhibition ([1]; at 100.0 µM): -3% | growth inhibition ([2]; at 1.2 µM): -1% | growth inhibition ([2]; at 3.7 µM): 1% | growth inhibition ([2]; at 11.0 µM): -1% | growth inhibition ([2]; at 33.0 µM): -4% | growth inhibition ([2]; at 100.0 µM): -1% | growth inhibition [3, 17]: -9% | growth inhibition [3, 18]: 53% | growth inhibition ([3]; at 50.0 µM): -1.6% | growth inhibition ([4]; at 1.2 µM): -7% | growth inhibition ([4]; at 3.7 µM): -5% | growth inhibition ([4]; at 11.0 µM): -4% | growth inhibition ([4]; at 33.0 µM): -16% | growth inhibition ([4]; at 100.0 µM): -7% | growth inhibition [5, 17]: -10% | growth inhibition [5, 18]: -3% | growth inhibition ([5]; at 50.0 µM): 19.2% | growth inhibition ([6]; at 1.2 µM): -2% | growth inhibition ([6]; at 3.7 µM): -4% | growth inhibition [6, 17]: -3% | growth inhibition ([6]; at 11.0 µM): -6% | growth inhibition ([6]; at 33.0 µM): -4% | growth inhibition [6, 18]: 52% | growth inhibition ([6]; at 50.0 µM): 15.1% | growth inhibition ([6]; at 100.0 µM): -2% | growth inhibition ([7]; at 1.2 µM): 8% | growth inhibition ([7]; at 3.7 µM): -8% | growth inhibition ([7]; at 11.0 µM): 6% | growth inhibition ([7]; at 33.0 µM): -4% | growth inhibition ([7]; at 100.0 µM): 5% | growth inhibition ([8]; at 1.2 µM): -2% | growth inhibition ([8]; at 3.7 µM): -2% | growth inhibition ([8]; at 11.0 µM): -4% | growth inhibition ([8]; at 33.0 µM): -7% | growth inhibition ([8]; at 100.0 µM): -3% | growth inhibition ([9]; at 1.2 µM): -3% | growth inhibition ([9]; at 3.7 µM): -22% | growth inhibition ([9]; at 11.0 µM): 6% | growth inhibition ([9]; at 33.0 µM): 6% | growth inhibition ([9]; at 100.0 µM): 13% | growth inhibition [10, 17]: 2% | growth inhibition [10, 18]: 55% | growth inhibition ([10]; at 50.0 µM): 39.9% | growth inhibition ([11]; at 1.2 µM): -1% | growth inhibition ([11]; at 3.7 µM): 0% | growth inhibition ([11]; at 11.0 µM): 3% | growth inhibition ([11]; at 33.0 µM): -6% | growth inhibition ([11]; at 100.0 µM): 3%
